PostGolgi ctrl = yeast control strain growth, post-Golgi counter-screen; efflux-deficient yeast background strain, growth absorbance A615, 16 h; actives 5% (n = 98,000); inhibition, % at 10 µM; AID 738
CYP2C19 act = activators of human cytochrome P450 2C19; P33261; recombinant CYP2C19, luciferin-H EGE luminescence; active compounds read high; 0 = fully inhibited enzyme, 1 = untreated enzyme; activation factor at 5 µM; 96,000 tested, under 10 active; AID 1025;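 active means activation factor of at least 2 at 5 µM in the primary screen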;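 further: 0 = wells with 2.5 mM tranylcypromine and 1 = vehicle-only wells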
Target sequence (P33261 whole entry, looked up): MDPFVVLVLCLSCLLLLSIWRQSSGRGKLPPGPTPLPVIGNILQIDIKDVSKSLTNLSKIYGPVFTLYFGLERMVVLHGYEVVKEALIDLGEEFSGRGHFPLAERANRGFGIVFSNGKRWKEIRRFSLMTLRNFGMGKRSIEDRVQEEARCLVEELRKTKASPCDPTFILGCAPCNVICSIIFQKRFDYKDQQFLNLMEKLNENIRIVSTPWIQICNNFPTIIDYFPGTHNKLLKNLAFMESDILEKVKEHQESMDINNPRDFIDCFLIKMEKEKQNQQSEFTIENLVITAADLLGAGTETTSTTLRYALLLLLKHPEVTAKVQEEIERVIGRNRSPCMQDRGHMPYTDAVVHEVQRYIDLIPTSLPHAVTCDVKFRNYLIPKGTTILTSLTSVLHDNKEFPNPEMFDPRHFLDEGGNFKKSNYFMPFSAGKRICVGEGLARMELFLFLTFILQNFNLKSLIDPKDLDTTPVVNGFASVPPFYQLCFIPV
CYP2C9 act = CYP2C9 (human) activation | P11712 | recombinant CYP2C9, luciferin-H conversion, luminescence; active compounds read high; factor 1 = untreated enzyme, 0 = blocked | activation factor at 5 µM | actives 1.4% (n = 96,000);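 active means activation factor of 2 or more for CYP2C9 at a 5 µM dose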;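 further: 0 = sulfaphenazole-blocked wells and 1 = vehicle-only wells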
CYP2C9 inhib = human CYP2C9 inhibition; CYP2C9 Supersomes, luciferin-H conversion, luminescence; actives 20% (n = 96,000); inhibition, % at 5 µM;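 active means blocking of liver enzyme CYP2C9 beyond about 50% at 5 µM, limit read from the data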
CYP2C19 inh = blocks human cytochrome P450 2C19 | P33261 | CYP2C19 Supersomes, luciferin-H EGE luminescence, 30 min | inhibition, % at 5 µM | actives 21% (n = 96,000) | AID 778;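 active means CYP2C19 inhibition above a set limit at 5 µM in the primary screen, cut at about 50% in these data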;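 further: plate controls were negative control wells for no effect and 2.5 mM tranylcypromine positive control for full effect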
PostGolgi yeast = growth inhibition of a yeast mutant, post-Golgi transport screen | inhibition, % at 10 µM | actives 0.9% (n = 98,000) | post-Golgi transport phenotypic cell assay | AID 739;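 further: yeast cells grown in 1536-well plates; yeast grown about 18 h at 30C before absorbance read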
An asterisk follows results filed as active; / = not tested or not shown. Most compounds without a hit are left out; they make up all but 32% or so of the library. Unless noted, no stated cut-off is given here; in the data, active means inhibition above about 30%; inactive means the rest.

SMILES	PostGolgi ctrl	CYP2C19 act	CYP2C9 act	CYP2C9 inhib	CYP2C19 inh	PostGolgi yeast
COc1ccc(C(=O)C2CCN(C(=O)c3ccc(C)cc3)CC2)cc1	1.1	0.6	0.7	29.4	43.5	-2.7
Cn1c(-c2ccc(Br)o2)nc2ccccc21	2.5	0.3	0.6	37.5	74.8*	13.7
Cn1c(=O)c2c(nc(OCc3cccnc3)n2Cc2c(F)cccc2Cl)n(C)c1=O	30.4*	0.8	0.5	51.5*	17.0	-4.1
O=C(Cn1c(NCCO)nc2ccccc21)NCCc1ccccc1	37.9*	0.5	1.1	-6.6	46.0	-1.3
Cc1noc(NS(=O)(=O)c2ccc(N/C=C/C(=O)c3cccnc3)cc2)c1C	0.2	1.1	1.1	-9.1	-9.5	-15.5
O=C(O)c1ccc(CSc2n[nH]c(-c3ccco3)n2)cc1	2.9	1	0.9	6.4	1.3	4.9
COCc1[nH]nc2c1C(c1c(F)cccc1Cl)C(C#N)=C(N)O2 (configuration not stated)	1.3	0.4	0.6	43.8	57.6*	15.8
Cc1cc(Br)ccc1NC(=O)CCN1C(=O)c2ccncc2C1=O	32.7*	0.7	0.6	43.9	33.6	8.6
O=C(N(c1ccccc1)c1ccccc1)n1ccnc1	9.0	/	/	/	/	7.7
COc1ccc(N=C2S/C(=C\c3cc(C)n(C)c3C)C(=O)N2C)cc1	10.4	0.5	0.4	55.0*	50.8*	-5.3
CCCS(=O)(=O)N1CCc2cc(OC)c(OC)cc2C1	1.9	0.4	1	3.2	55.2*	2.1
COc1cc(C(=O)Nc2ccc3c(c2)OCCO3)ccc1OC(F)F	-1.2	0.1	1.8	-81.4	88.2*	2.4
O=C(Cn1c(=O)n(Cc2ccco2)c(=O)c2c3c(sc21)CCCCC3)c1ccccc1	4.3	0.6	0.5	53.0*	36.9	-2.9
O=C(NC(=S)Nc1cccc(Cl)c1N1CCCC1)c1ccc(-c2cccc([N+](=O)[O-])c2)o1	1.5	1	1	2.3	-1.2	-9.5
CCC(c1nnnn1CCc1ccccc1)N(Cc1ccco1)Cc1cc2c(C)ccc(C)c2[nH]c1=O (configuration not stated)	19.6	0.1	0.1	93.5*	93.4*	2.5
CCC(CC)n1[nH]c(=O)cc1N	2.6	/	/	/	/	8.0
COc1ccc(-n2c(SCC(=O)N3CCCCC3C)nnc2-c2cccnc2)cc1 (configuration not stated)	-2.1	0.6	0.6	42.7	42.2	0.5
COc1ccc(OC)c(S(=O)(=O)N2CCC(C(=O)NCCC3=CCCCC3)CC2)c1	-0.1	/	/	/	/	-3.5
O=C(O)CCCC(=O)N1CCN(c2cccc(Cl)c2)CC1	4.8	0.9	1.2	-21.0	5.8	-2.5
CC(=O)c1coc2c1cc(O)c1ccccc12	9.6	0.7	0.9	9.4	26.8	-3.4
O=C(NCc1ccncc1)C1CCCCC1	7.8	0.9	0.6	41.8	11.9	-2.9
O=C(NCc1ccc2c(c1)OCO2)C1CCCN(S(=O)(=O)c2cccnc2)C1 (configuration not stated)	21.8	1	0.5	49.5	-1.5	-0.5
Cc1ccc(SCc2[nH]nc3c2C(C(C)C)C(C#N)=C(N)O3)cc1 (configuration not stated)	21.0	0.6	0.5	52.5*	35.7	6.7
O=C(COc1ccc(S(=O)(=O)NC2CCCCC2)cc1)N1CCN(c2cccc(Cl)c2)CC1	41.3*	1.1	0.7	31.7	-13.7	14.0
COc1ccc(Nc2ncccc2C(=O)NCc2ccccc2)cc1	4.8	0.2	0.2	78.9*	84.5*	2.6
SMILES	PostGolgi ctrl	CYP2C19 act	CYP2C9 act	CYP2C9 inhib	CYP2C19 inh	PostGolgi yeast
CCOC(=O)C1=C(C)Nc2nc(SCC)nn2C1c1ccc(OC)cc1 (configuration not stated)	0.1	0.9	1.2	-19.2	10.5	-1.2
CN(C(=O)c1cnccn1)c1nnc(-c2cnccn2)s1	16.0	1.1	1.1	-9.8	-11.6	-1.3
Nc1nnc(SCC(=O)NC23CC4CC(CC(C4)C2)C3)s1	2.1	0.8	0.9	8.9	16.5	1.3
CS(=O)(=O)Nc1ccccc1C(=O)NC1CC2CCC1C2 (configuration not stated)	-0.3	1.1	1	-0.2	-9.5	0.5
CN(Cc1c(F)cccc1Cl)c1nnnn1-c1ccccc1	6.3	0	0.7	34.8	99.7*	-7.6
O=C(COc1ccccc1)N1CCN=C1SCc1cccnc1	-13.3	0.7	0.9	9.9	26.9	6.9
COC(=O)N(C)CCCC1(C)C(=O)N(C)c2ccc(O)cc21 (configuration not stated)	-0.8	0.8	0.6	38.1	19.7	-1.6
NS(=O)(=O)c1cccnc1Nc1cccc(C(F)(F)F)c1	4.6	0.7	0.2	77.6*	34.5	1.1
CCOC(=O)c1c(C)nc2sc(C(=O)Nc3ccc(C(C)=O)cc3)c(N)c2c1-c1ccc(OC)cc1	8.2	0.4	0.4	62.2*	59.9*	-6.7
COc1cc(C2C(C(C)=O)=C(O)C(=O)N2c2ccc(C)cc2)ccc1O (configuration not stated)	5.2	1.1	0.7	33.6	-14.1	8.4
COc1ccc(Nc2ncc(C(=O)N3CCN(c4ccc(F)cc4)CC3)c3ccccc23)cc1	28.1	0.4	0.3	66.5*	61.1*	6.4
Cc1ccc2c(c1)c1ncnc(N3CCC4(CC3)OCCO4)c1n2C	19.0	0.9	0.4	61.9*	11.7	-2.5
COc1ccc(NC(=O)CSc2nnc(Cc3cccn3C)n2-c2ccc(OC)cc2)cc1	2.6	0.6	0.4	59.0*	39.8	1.4
O=S(=O)(c1cccc2cccnc12)N1CCc2ccccc21	21.6	0.9	1.2	-19.1	10.3	-1.5
COCCNC(=O)Cc1ccc(Br)cc1	5.5	0.4	1.1	-7.2	55.5*	2.8
CCCCC(=O)NC(c1ccc(OC)c(OC)c1)c1c(O)ccc2ccccc12 (configuration not stated)	3.1	0.4	0.1	88.4*	63.1*	-1.5
O=C(Oc1ccc(Cl)c2cccnc12)N1CCCCC1	7.3	0.5	0.7	27.9	54.7*	-2.7
COc1cc(/C=N/n2cnnc2)ccc1OCCOc1ccccc1	3.1	0.2	0.4	58.2*	81.9*	1.7
CCOc1ccccc1NC(=O)C1CCCCN1S(=O)(=O)c1ccc(F)cc1 (configuration not stated)	26.4	0.4	2.9*	-187.8	63.7*	-5.8
O=[N+]([O-])c1ccc2nc(/C=C/c3ccc(Cl)cc3)[nH]c2c1	74.5*	0.7	0.6	43.0	31.8	47.4*
